Assay results as given in PubChem BioAssay AID504832 (National Center for Advancing Translational Sciences (NCATS), 2011).
Hit rate of the full screen: of about 310,000 compounds, about 18,000 (5.8%) were called active. Where a call stands in place of a potency, no number is given. Not shown: some 22% with an inconclusive outcome. Calls follow the shape of the dose curve; as a rule, active = well fitted inhibition curve with a large enough effect; inconclusive = small, poorly fitted or top-dose-only effect, or another doubt; inactive = no such curve, though single readings can be large or run the other way. For the sample, actives were picked, then their nearest neighbours and some compounds at random.

Experiment: Primary qHTS for delayed death inhibitors of the malarial parasite plastid, 48 hour incubation
Settings: P. falciparum luciferase growth in erythrocytes; series mostly up to 28.7 µM
Outline: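 Luciferase-expressing parasites in RBCs, 2% Hct / 0.1% parasitemia final; RPMI 1640 + 0.5% Albumax; 37 C, 5% CO2, one generation; luminescence read-out, lower signal = inhibition.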
Potency is read from the fitted curve at half-maximal effect.

SMILES	Potency
Cc1c(Cl)cccc1NC(=S)NCC(O)c1ccccc1 (centres undefined)	inactive
COc1ccccc1N1CCN(C(=O)c2ccc(NC3=NC4CS(=O)(=O)CC4S3)cc2)CC1 (centres undefined)	inactive
O=S(=O)(O)c1nc2ccccc2n1Cc1ccc(Cl)cc1Cl	inactive
CCN(C(=O)CSc1ncnc2sccc12)c1c(N)n(Cc2ccccc2)c(=O)[nH]c1=O	inactive
Clc1ncn(CCOc2ccccc2)c1Cl	inactive
Cc1ccc2c(c1)N(CC(=O)N1CCOCC1)C(=O)CO2	inactive
Cc1nn(-c2ccccc2)c2c1c(C)c(CCC(=O)NCC1CCCO1)c(=O)n2C (centres undefined)	inactive
O=C(Nc1ccc(Sc2ccc(Br)cc2)cc1)c1ccco1	2.33 µM (active)
S=C(NCC1CCCO1)N1CCN(c2ccc(Cl)c(Cl)c2)CC1 (centres undefined)	inactive
O=C(Nc1cccc2cccnc12)c1cccc(Cl)c1	inactive
COc1ccc(CSc2nc(N3CCOCC3)c3c(c2C#N)CC(C)(C)OC3)cc1	11.7 µM (active)
COc1ccc(CCNS(=O)(=O)c2ccc(C(=O)NCc3ccco3)cc2)cc1OC	inactive
O=C1[C@H]2[C@@H](c3ccc(Cl)cc3)N3C(=O)N(c4cccc(F)c4)C(=O)[C@@]3(Cc3ccccc3)[C@H]2C(=O)N1C1CCCCC1	9.28 µM (active)
O=C1CC[C@H](O)CCN1[C@H](CSc1ccc(Br)cc1)Cc1ccccc1	inactive
Cc1ccc2c(c1)N(CC(=O)N1CCCC(C)C1)C(=O)CO2 (centres undefined)	inactive
O=C(Cc1ccc(Cl)cc1)NC(=S)Nc1ccccc1O	inactive
OC(CNCc1ccc2c(c1)OCO2)COc1ccccc1 (centres undefined)	3.29 µM (active)
COc1ccc(CC(=O)Nc2ccc3c(c2)CCC3)cc1S(=O)(=O)N1CCOCC1	inactive
CC(=O)CC[C@@H](C)O[C@@H]1OC(C)[C@H](O)CC1O (some centres undefined)	inactive
CCOC(=O)C1C(c2ccc(O)cc2)NC(=O)NC1(O)C(F)(F)F (centres undefined)	inactive
COc1ccc(N(CC(=O)Nc2ccc(C)cc2C)S(=O)(=O)c2ccccc2[N+](=O)[O-])c(OC)c1	9.28 µM (active)
O=C(CSc1nnc2scc(-c3ccc(F)cc3)n12)NCc1ccco1	inactive
O=C(N/N=C/c1ccc(OC(=O)c2ccccc2Cl)cc1)c1ccc(O)cc1	inactive
CC(=O)N1CCCc2cc(S(=O)(=O)N3CCCC(C(=O)N4CCN(c5cccc(Cl)c5)CC4)C3)ccc21 (centres undefined)	4.15 µM (active)
Oc1ccc(Br)cc1/C=N/Nc1ccccn1	1.47 µM (active)
C=CCNC(=S)N/N=C/c1ccc(OCc2ccccc2)cc1	inactive

SMILES	Potency
O=S(=O)(c1ccc(F)cc1)N1CCN(Cc2ccccc2C(F)(F)F)CC1	inactive
CCc1nc(N2CCN(c3nc(C)cc(C)n3)CC2)c2oc3ccccc3c2n1	inactive
COc1ccc(CCNC(=O)Cc2ccc(C)cc2)cc1OC	inactive
CC(C)(C)c1ccc(NC(=O)COC(=O)CCc2nc3ccccc3c(=O)[nH]2)cc1	inactive
O=c1c2ccccc2ccc2ccc(P(=O)(O)O)cc12	inactive
O=C(COC(=O)c1ccc(F)cc1)Nc1nc2ccc([N+](=O)[O-])cc2s1	inactive
CCN(CC)CCNC(=O)c1ccc(NC(=O)c2c(F)cccc2Cl)cc1	inactive
COc1cc(/C=N\NC(=O)CNC(=O)c2cccc([N+](=O)[O-])c2)ccc1O	inactive
COc1ccc(-c2csc(NC(=O)CCCc3cccs3)n2)cc1	inactive
CCOC(=O)c1ccccc1NC(=O)COC(=O)CCC(=O)N1CCOCC1	inactive
COc1ccc(NC(=S)NCC2CCN(c3ccc(OC)cc3)C2)cc1 (centres undefined)	11.7 µM (active)
O=C(NCc1ccco1)/C(=C/c1ccco1)NC(=O)c1ccccc1	inactive
CC(C)OC(=O)CN1C(=O)C(=O)c2ccccc21	2.62 µM (active)
CCN1CCN(c2ccc(NC(=O)c3cnccn3)cc2)CC1	inactive
CCCCNC(=O)Cn1nc(C)c(S(=O)(=O)N2CCOCC2)c1C	inactive
CCOC(=O)c1ccc(NC(=S)N2CCN(c3ccccn3)CC2)cc1	inactive
CCCCCCn1c(SCC(=O)c2ccccc2)nc2c1c(=O)[nH]c(=O)n2C	inactive
CC(C)=CCc1c(O)c(CC=C(C)C)c2occ(-c3ccc(O)cc3)c(=O)c2c1O	2.94 µM (active)
Clc1cccc(Cl)c1OCCOCCNCc1ccccc1	inactive
O=C(c1c(F)cccc1F)N1CCN(c2ncc(Br)cn2)CC1	inactive
CN(C(=O)C1CCN(c2ncnc3c2nc2n3CCCCC2)CC1)C1CCCCC1	inactive
NS(=O)(=O)c1ccc(CCNC(=O)CN2C(=O)c3ccccc3S2(=O)=O)cc1	inactive
Cc1[nH]c2c(C(=O)N3CCCC(CCC(=O)NCc4ccccc4F)C3)cccc2c1C (centres undefined)	11.7 µM (active)
CCCN1C(=O)C(Cc2nc3ccccc3c(=O)n2-c2ccccc2)c2cc(C)ccc21 (centres undefined)	13.1 µM (active)
COc1ccc(-n2nc(C(=O)NCC(=O)N3CCN(c4ccccc4OC)CC3)c3ccccc3c2=O)c(OC)c1	1.04 µM (active)
CC(NC(=O)c1cccc(S(=O)(=O)N2CCc3ccccc3C2)c1)c1ccco1 (centres undefined)	inactive

SMILES	Potency
COc1ccc(N(CC(=O)NCC2CCCO2)C(=O)CCC(=O)Nc2nccs2)c(OC)c1 (centres undefined)	inactive
O=C(NCCOc1cccnc1)c1ccc(OC2CCN(Cc3ccccn3)CC2)cc1	inactive
Cc1onc(-c2ccccc2)c1C(=O)N=C(N)c1ccc(Cl)cc1	inactive
CN1c2ccccc2-c2nc3ccccc3n2C1c1ccco1 (centres undefined)	11.7 µM (active)
C[C@@H](NC(=O)[C@@H]1Cc2ccccc2CN1)C(=O)NC1CCCC1	inactive
CC(=O)Nc1ccc(NC(=O)C(C)OC(=O)C2CC(=O)N(CCc3ccccc3)C2)cc1 (centres undefined)	inactive
CCn1ccnc1CN(C)C(=O)c1cc(COc2ccc(-n3cncn3)cc2)on1	inactive
COc1ccccc1CCNC(=O)c1c(C)nn(CC(C)C)c1Cl	inactive
CCOC(=O)C1CCN(C(=O)CN2C(=O)c3cccnc3Oc3ccc(C)cc32)CC1	inactive
CN(c1ccccc1)S(=O)(=O)c1cccc(NC(=O)Cc2c(F)cccc2Cl)c1	inactive
CC(=O)N1CC(=O)N(CC(=O)Nc2ccc(Br)cc2)C1=S	inactive
Cc1ccccc1C(=O)N1CCC(C(=O)Nc2ccc(S(=O)(=O)N(C)C(C)C)cc2)CC1	9.28 µM (active)
COc1ccc(CNc2cc(C)cc(C)c2)cc1OC	inactive
CC(Cc1ccccc1)C(=O)N(C)Cc1ccccc1 (centres undefined)	inactive
COc1ccccc1C(=O)NC(=O)COC(=O)C1CC1	inactive
COc1ccc2c(c1)OC(O)(C(F)(F)C(F)F)CC2=O (centres undefined)	3.29 µM (active)
Cn1c(=O)c(=O)n(C)c2cc(S(=O)(=O)CCC(=O)N3CCCCC3)ccc21	inactive
COc1cc(C2/C(=C(\O)c3ccc4c(c3)CC(C)O4)C(=O)C(=O)N2c2nnc(C)s2)cc(OC)c1OC (centres undefined)	inactive
COc1ccc(OCC(=O)NCCS(=O)(=O)N2CCN(c3ccc(F)cc3)CC2)cc1	inactive
CC(C)OC(=O)c1ccc(COc2ccc3ccc(=O)oc3c2)o1	inactive
COc1ccccc1CNC(=O)c1ccc(N(C)S(=O)(=O)c2ccc(C)cc2)cc1	inactive
Cc1cc(OCc2cc(C(=O)NCc3cc(C(C)C)no3)no2)cc(C)c1Cl	inactive
CCc1ccc(OC(C)C(=O)Nc2ccc(S(=O)(=O)Nc3cc(C)on3)cc2)cc1 (centres undefined)	inactive
Nc1nonc1-n1nnc(C(=O)N/N=C/c2ccc(Cl)cc2)c1-c1ccc2c(c1)OCO2	0.329 µM (active)
O=C(Nc1ccccc1Cl)Nc1cccc2cccnc12	inactive
CN(CC(=O)Nc1ccc(Cl)c(C(F)(F)F)c1)C(=O)CCC(=O)c1ccccc1	inactive

SMILES	Potency
Cc1ccc(NS(=O)(=O)c2cc3c(cc2C)NC(=O)CO3)cc1	inactive
CC1(C)NC(=O)N(CC(=O)N2CCN(S(=O)(=O)c3ccccc3F)CC2)C1=O	inactive
Cc1nn(C)c(Cl)c1CN1CCC(Oc2ccc(C(=O)N3CCCC3)cc2)CC1	inactive
CC1CCN(S(=O)(=O)c2ccc3c(ccn3CC(=O)O)c2)CC1	inactive
CCN(CC)C(=O)c1sc2nc(-c3ccccc3)ccc2c1N	inactive
Cc1cccn2c(=O)c3cc(C(=O)NCC4CCCO4)c(=N)n(Cc4ccc(F)cc4)c3nc12 (centres undefined)	9.28 µM (active)
CCCCc1nc2cc(C(=O)NCCc3cnn(C)c3)ccc2o1	inactive
COC(=O)C1=C(C)N(C)C(C)=C(C(=O)OC)C1c1cccc(Br)c1	8.28 µM (active)
CC(C)CN(C(=O)c1ccc2c(c1)OCO2)C1CCS(=O)(=O)C1 (centres undefined)	inactive
Cc1cc(/C=C2/SC(=O)N(CC(=O)N3CCCC3)C2=O)c(C)n1C	inactive
CCOc1ccc(NC(=O)COC(=O)C2CCC(=O)N2)c([N+](=O)[O-])c1 (centres undefined)	inactive
O=C(Cc1ccc(-c2ccccc2)cc1)NC(c1ccccc1)c1ccccc1	13.1 µM (active)
COc1ccc(/C=N/NC(=O)c2ccccc2)cc1OS(=O)(=O)c1ccccc1	9.28 µM (active)
CN(CCc1cnn(C)c1)Cc1cn(C)nc1-c1ccccc1F	inactive
C/C(=N\NC(=S)NC(C)C)c1ccc(C(C)(C)C)cc1	inactive
S=C(NCCc1ccccc1)N1CCCCC1	inactive
O=C(/C=C/c1ccco1)NC(=S)Nc1ccccc1Br	inactive
CCOC(=O)c1sc(=NC(=O)c2ccc(Br)cc2)n(C)c1C	inactive
COc1cc(NC(=O)CSc2ccc(-c3cccnc3)nn2)cc(OC)c1	inactive
CCCc1ccc(C(=O)COC(=O)CN2C(=O)NC3(CCCCC3C)C2=O)cc1 (centres undefined)	inactive
CCOc1ccc(N(C)S(=O)(=O)c2cnc[nH]2)cc1	inactive
COc1ccc(NC(=O)COC(=O)Cn2c(C)nc3ccccc32)cc1OC	inactive
O=C(CCCC(=O)N1CCN(c2cccc(Cl)c2)CC1)c1ccccc1	inactive
O=[N+]([O-])c1ccc(N2CCN(c3ccc(F)cc3)CC2)cn1	inactive
Cc1nn(C(=O)c2ccoc2C)c(N)c1-c1ccccc1	inactive
Cc1cc(C)nc(S/C=C/C(=O)c2ccccc2)n1	inactive
